From PubChem BioAssay AID1508637 (National Center for Advancing Translational Sciences (NCATS), 2021)
Records with an inconclusive call do not appear. Calls of active or inactive are those of the source. Calls come from the whole dose curve; as a rule, active = well fitted inhibition curve with a large enough effect; inconclusive = small, poorly fitted or top-dose-only effect; inactive = flat fitted curve, though single readings scatter.

test: qHTS for characterization and localization of zebrafish homologs of the human ABCB1 multidrug transporter: empty vector transfected cells; conditions: empty vector transfected control cells, CellTiter-Glo luminescence viability, 72 h; series mostly up to 46.1 µM
How it was run: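 Empty-vector, P-gp-overexpressing MDR-19 and zebrafish abcb4- or abcb5-transfected cells were exposed to ~90 P-gp substrates at varying concentrations for 72 h at 37C. Viability was read by CellTiter-Glo luminescence; cytotoxic meant inhibitory curve class, >50% maximal response and AC50 < 10 uM.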

SMILES	Potency
C=CCNC1=C2CC(C)CC(OC)C(O)C(C)/C=C(\C)C(OC(N)=O)C(OC)/C=C/C=C(\C)C(=O)NC(=CC1=O)C2=O (configuration not stated)	1480 nM (active)
CCN(CCCO)CCCOc1ccc2c(Nc3cc(CC(=O)Nc4cccc(F)c4)[nH]n3)ncnc2c1	inactive
CC[C@@]1([C@@H]2O[C@@H]([C@H]3O[C@@](O)(CO)[C@H](C)C[C@@H]3C)C[C@@H]2C)CC[C@H]([C@]2(C)CC[C@]3(C[C@H](O)[C@@H](C)[C@@H]([C@@H](C)[C@@H](OC)[C@H](C)C(=O)O)O3)O2)O1	148 nM (active)
C[C@@]12O[C@@H](C[C@]1(O)CO)n1c3ccccc3c3c4c(c5c6ccccc6n2c5c31)CNC4=O	2640 nM (active)
Cc1ccc(-c2ncn(-c3ccc(Nc4nccc(-c5cccc(N6CCOCC6)c5)n4)cc3)n2)cn1	3320 nM (active)
CCN(CC)Cc1ccc(C(=O)N(CCc2ccccc2OC)[C@@H]2CCNC2)cc1	inactive
COC[C@H](NC(=O)c1cnc(C)s1)C(=O)N[C@@H](COC)C(=O)N[C@@H](Cc1ccccc1)C(=O)[C@@]1(C)CO1	166 nM (active)
C#Cc1cccc(Nc2ncnc3cc(OC)c(OCCCCCCC(=O)NO)cc23)c1	2960 nM (active)
CCn1c(-c2nonc2N)nc2c(C#CC(C)(C)O)ncc(OC[C@H]3CCCNC3)c21	1180 nM (active)
Cc1ccc(C(=O)N(CCCN)C(c2nc3cc(Cl)ccc3c(=O)n2Cc2ccccc2)C(C)C)cc1 (configuration not stated)	1180 nM (active)
CCn1nnc2c(N3CCOCC3)nc(-c3ccc(NC(=O)Nc4ccc(C(=O)N5CCN(C)CC5)cc4)cc3)nc21	332 nM (active)
COc1cc2c(NC3CCN(C(C)C)CC3)nc(N3CCCN(C)CC3)nc2cc1OCCCN1CCCC1	16600 nM (active)
Cc1[nH]c2ccccc2c1CCNCc1ccc(/C=C/C(=O)NO)cc1	235 nM (active)
NC(=O)Nc1cc(-c2ccc(CN3CCOCC3)c(F)c2)sc1C(=O)N[C@H]1CCCNC1	469 nM (active)
C[C@@H]1O[C@@H](O[C@H]2[C@H](O)[C@@H](O)[C@H](O[C@H]3[C@H](O[C@H]4CC[C@@]5(C)C(=CC[C@@H]6C5CC[C@]5(C)[C@@H]7[C@H](C[C@@H]65)O[C@]5(CC[C@@](C)(CO[C@@H]6O[C@H](CO)[C@@H](O)[C@H](O)[C@H]6O)O5)[C@H]7C)C4)O[C@H](CO)[C@@H](O)[C@@H]3O)O[C@@H]2CO)[C@H](O)[C@H](O)[C@H]1O (some centres not stated)	353 nM (active)
COc1cccc2c1C(=O)c1c(O)c3c(c(O)c1C2=O)C[C@@](O)(C(=O)CO)C[C@H]3O[C@H]1C[C@H](N)[C@@H](O)[C@H](C)O1	105 nM (active)
CC[C@@H]1C(=O)N(C)c2cnc(Nc3ccc(C(=O)NC4CCC(N5CCN(CC6CC6)CC5)CC4)cc3OC)nc2N1C(C)C (some centres not stated)	52.6 nM (active)
